# Laboratory results taken from PubChem BioAssay (EPA / NIEHS).
# Where “and” joins values, the source holds several entries; their conditions need not be identical. Equal entries are not always repeated. The source holds several records for some structures; these can differ, active in one and inactive in another. Calls of active or inactive are those of the source. How the source made its calls: active means hit-call score of the fitted dose curve at least 0.9, where 1 is the maximum; inactive means score below 0.9.
# Columns and labels:
# [1] = read-out: Monocyte Chemoattractant Protein-1 (MCP1), CCL2 (gene 6347); test: BSK_SAg_MCP1: BioMAP Diversity Plus: SAg Assay for Monocyte Chemoattractant Protein-1 (MCP1) Biomarker Activity (AID 2283090); details: primary human HUVEC with PBMC; actives raise or lower the signal
# How it was run: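 Values derive from bidirectional fitting of ELISA-measured MCP1 against DMSO controls. Readings were taken 24 h after dosing human vascular endothelial cells co-cultured with peripheral blood mononuclear cells under superantigen stimulation.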
# [2] = read-out: E-selectin (Homo sapiens) (UniProt P16581); test: BSK_SAg_Eselectin: BioMAP Diversity Plus: SAg Assay for Eselectin Biomarker Activity (AID 2283091); details: primary human HUVEC with PBMC; actives raise or lower the signal
# How it was run: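 HUVEC co-cultured with PBMC, compound dosed then read at 24 h; E-selectin measured by ELISA. Activity fitted bidirectionally against DMSO as negative control and baseline.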
# [3] = read-out: Monokine induced gamma interferon (MIG), CXCL9 (gene 4283); test: BSK_SAg_MIG: BioMAP Diversity Plus: SAg Assay for Monokine induced gamma interferon (MIG) Biomarker Activity (AID 2283092); details: primary human HUVEC with PBMC; actives raise or lower the signal
# How it was run: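 ELISA readout of MIG/CXCL9; primary human umbilical vein endothelial cells co-cultured with peripheral blood mononuclear cells; 24 h post-dose; gain/loss fit vs DMSO baseline.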
# [4] = BSK_SAg_PBMCCytotoxicity: PBMC Cytotoxicity Assessment in the BioMAP Diversity Plus: SAg Assay (AID 2283093); details: primary human HUVEC with PBMC;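 further: fitted both ways against DMSO so a hit may be loss or gain of signal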;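 on AC50: PBMC superantigen activated with SEB plus TSST-1 one hour after compound addition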
# How it was run: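 PBMC viability by Alamar Blue reduction, fluorescence read at 546/580 nm after 6 h dye exposure. Cells were dosed 1 h before SEB plus TSST-1 activation (20 ng/mL final each), then held 90 h; endothelial/PBMC human co-culture.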
# [5] = read-out: Interleukin-8 (IL8), CXCL8 (gene 3576); test: BSK_SAg_IL8: BioMAP Diversity Plus: SAg Assay for Interleukin-8 (IL8) Biomarker Activity (AID 2283094); details: primary human HUVEC with PBMC; actives raise or lower the signal
# How it was run: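 Chemicals were dosed onto a human endothelial–PBMC co-culture, and IL-8 was quantified by ELISA after 24 h. Both increases and decreases were fitted relative to DMSO.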
# [6] = BSK_SAg_Proliferation: Cell Proliferation Assessment in the BioMAP Diversity Plus: SAg Assay (AID 2283095); details: primary human HUVEC with PBMC;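 further: relative cell number as total protein by SRB absorbance in sub-confluent culture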
# How it was run: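 Absorbance of sulforhodamine B at 560 nm reports total protein in a human vascular endothelial/PBMC co-culture after 96 h chemical exposure. Gain or loss of signal is fitted in both directions against DMSO.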
# [7] = BSK_SAg_SRB: Viability Assessment in the BioMAP Diversity Plus: SAg Assay (AID 2283096); details: primary human HUVEC with PBMC;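 further: cells read one day after compound addition; hits may be either gain or loss of signal compared with DMSO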
# How it was run: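 Compounds were added to a human vascular co-culture of umbilical vein endothelium and PBMC. After 24 h, parallel cultures were fixed with 10% TCA, stained with 0.1% sulforhodamine B and read at 560 nm. Gain or loss of signal was fitted relative to DMSO.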
# E-selectin (Homo sapiens), sequence (P16581 whole entry, looked up): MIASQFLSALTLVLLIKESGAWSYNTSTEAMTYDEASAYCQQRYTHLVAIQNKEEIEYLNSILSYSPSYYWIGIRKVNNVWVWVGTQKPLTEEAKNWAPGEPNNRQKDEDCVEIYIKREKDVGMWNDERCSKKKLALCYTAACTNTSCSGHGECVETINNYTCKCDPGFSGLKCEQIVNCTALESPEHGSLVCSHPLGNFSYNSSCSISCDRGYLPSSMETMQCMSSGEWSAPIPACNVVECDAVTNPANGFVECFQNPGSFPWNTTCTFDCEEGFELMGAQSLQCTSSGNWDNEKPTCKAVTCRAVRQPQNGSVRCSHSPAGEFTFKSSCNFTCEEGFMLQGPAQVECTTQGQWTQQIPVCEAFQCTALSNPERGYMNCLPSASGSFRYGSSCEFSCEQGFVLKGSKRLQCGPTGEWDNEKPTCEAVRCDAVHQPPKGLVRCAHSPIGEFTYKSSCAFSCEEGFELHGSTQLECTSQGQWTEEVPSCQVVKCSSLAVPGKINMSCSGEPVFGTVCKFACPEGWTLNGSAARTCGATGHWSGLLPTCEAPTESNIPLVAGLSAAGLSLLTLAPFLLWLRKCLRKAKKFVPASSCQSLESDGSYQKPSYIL
SMILES,outcome [1],outcome [2],outcome [3],outcome [4],outcome [5],outcome [6],outcome [7],AC50 [4],AC50 [6],AC50 [1],AC50 [2],AC50 [5],AC50 [3],AC50 [7]
c1cc2c3c(cccc3c1)CC2,inactive,inactive,inactive,inactive,inactive,inactive,inactive,,,,,,,
COCCOCCO,inactive,inactive,inactive,inactive,inactive,inactive,inactive,,,,,,,
O=C(O)C(F)(F)C(F)(F)C(=O)O,inactive,inactive,inactive,inactive,inactive,inactive,inactive,,,,,,,
CC(Cl)(Cl)C(=O)O,inactive,inactive,inactive,inactive,inactive,inactive,inactive,,,,,,,
CC(O)C(F)(F)C(F)(F)F (stereo not drawn),inactive,inactive,inactive,inactive,inactive,inactive,inactive,,,,,,,
CC(C)(C)OOC(C)(C)C,inactive,inactive,inactive,inactive,inactive,inactive,inactive,,,,,,,
Cc1c([N+](=O)[O-])cc2c(c1[N+](=O)[O-])C(C)(C)CC2(C)C,inactive,inactive,inactive,,inactive,,inactive,15.3 µM (active),7.41 µM (active),,,,,
COP(=O)(CCC(=O)NCO)OC,inactive,inactive,inactive,inactive,inactive,inactive,inactive,,,,,,,
ClC(Cl)(Cl)c1ccccc1,inactive,inactive,inactive,inactive,inactive,inactive,inactive,,,,,,,
OCC(F)(F)OC(F)(F)C(F)(F)OC(F)(F)C(F)(F)OC(F)(F)CO,inactive,,inactive,inactive,inactive,inactive,inactive,,,10.3 µM (active),38.3 µM (active) and 42.9 µM (active),17.9 µM (active),,
Cc1cccc(N)c1,inactive,inactive,inactive,inactive,inactive,inactive,inactive,,,,,,,
CCCCc1ccccc1,inactive,inactive,inactive,inactive,inactive,inactive,inactive,,,,,,,
O=C(O)C(F)(F)OC(F)(F)C(F)(F)OC(F)(F)F,inactive,inactive,inactive,inactive,inactive,inactive,inactive,,,,,,,
C=CC(=O)OCC(F)(F)C(F)F,,,,inactive,,,inactive,15.1 µM (active),13.4 µM (active) and 6.25 µM (active),34.3 µM (active) and 20.4 µM (active),30.4 µM (active) and 17.6 µM (active),20.7 µM (active) and 9.88 µM (active),53.5 µM (active) and 45.4 µM (active),
CCCCC(CC)COP(=O)(Oc1ccccc1)Oc1ccccc1 (stereo not drawn),inactive,,inactive,,,,inactive,20 µM (active),20 µM (active),,20 µM (active),7.9 µM (active),,
CCOS(=O)(=O)OCC,inactive,inactive,inactive,inactive,inactive,inactive,inactive,,,,,,,
O=C(O)C(F)(OC(F)(F)C(F)(F)C(F)(F)F)C(F)(F)F (stereo not drawn),inactive,inactive,inactive,inactive,inactive,inactive,inactive,,,,,9.29 µM (active),,
ClC(Cl)=C(c1ccc(Cl)cc1)c1ccccc1Cl,,,,,,,,10.9 µM (active),6.98 µM (active),25.9 µM (active),20 µM (active),20 µM (active),20 µM (active),30.3 µM (active)
O=C(O)C=CC(F)(C(F)(F)F)C(F)(F)F,inactive,inactive,inactive,inactive,inactive,inactive,inactive,,,,,,,
COP(=O)(O)OC,inactive,,inactive,inactive,inactive,inactive,inactive,,,,0.0643 µM (active),,,
CCN(CC)c1ccccc1,inactive,inactive,inactive,inactive,inactive,inactive,inactive,,,,,,,
c1nc[nH]n1,inactive,inactive,inactive,inactive,inactive,inactive,inactive,,,,,,,
